We go through three compounds from PubChem BioAssay (EPA / NIEHS).

Several values for one entry are separate records, joined by “and”; a condition that tells them apart may be missing. Equal entries are not always repeated. A structure can be active in one record and inactive in another. Activity calls are given as the source filed them. Rule for the calls: active = hit-call score of the fitted dose curve at least 0.9, where 1 is the maximum; inactive = score below 0.9.

A short description of experiment [1]: ATG_M_32_CIS: Attagene CIS-FACTORIAL HepG2 Assay for M32 Transcription Factor (Internal Marker) (AID 2282949).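 Note: background control marker of the multiplexed CIS panel rather than a real target.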 Particulars: HepG2 Attagene cis-factorial M32 reporter, mRNA; actives raise or lower the signal. An outline of the steps: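 HepG2 transfectants (cis-regulated reporter transcription units) dosed 24 h. Reporter mRNA by RT-PCR plus CE, analysed as gain or loss relative to DMSO.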

Experiment [2] in a line: ATG_M_06_CIS: Attagene CIS-FACTORIAL HepG2 Assay for M06 Transcription Factor (Internal Marker) (AID 2282950). Particulars: HepG2 Attagene CIS-FACTORIAL M06 internal marker reporter; actives raise or lower the signal. An outline of the steps: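 Steps: transfect HepG2 with multiplexed cis-element reporter constructs; dose chemical 24 h; extract RNA with DNase treatment; reverse-transcribe, PCR-amplify, 6-FAM label, HpaI digest; separate fragments by capillary electrophoresis. Activity fitted both directions versus DMSO.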

Experiment [3] has as its target Hypoxia-inducible factor 1-alpha (Homo sapiens) (UniProt Q16665). In words: ATG_HIF1a_CIS: Attagene CIS-FACTORIAL HepG2 Assay for human Hypoxia Inducible Factor 1 (HIF1A) (AID 2282951). Particulars: HepG2 Attagene cis-factorial HIF1a reporter transcription; actives raise or lower the signal. An outline of the steps:
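Activity is fitted in both directions relative to DMSO. Reporter transcripts are read by RT-PCR, fluorescent primer extension and capillary electrophoresis after 24 h chemical treatment. The cells are HepG2 carrying transiently transfected cis-element-driven reporter units responding to endogenous factors.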

The target in experiment [4] is Hepatocyte nuclear factor 6 (Homo sapiens) (UniProt Q9UBC0). In words: ATG_HNF6_CIS: Attagene CIS-FACTORIAL HepG2 Assay for human Hepatocyte Nuclear Factor 6 (HNF6) (AID 2282952). Particulars: HepG2 Attagene cis-factorial HNF6 reporter transcription; actives raise or lower the signal. An outline of the steps: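 First, HepG2 cells were transfected with the multiplexed cis reporter library and dosed with chemical for 24 h. Next, RNA was reverse-transcribed, PCR-amplified and fluorescently labelled. Finally, HpaI-digested fragments were read by capillary electrophoresis.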
Sequence of Hepatocyte nuclear factor 6 (Homo sapiens) (Q9UBC0 whole entry, looked up, the tested form may be a part): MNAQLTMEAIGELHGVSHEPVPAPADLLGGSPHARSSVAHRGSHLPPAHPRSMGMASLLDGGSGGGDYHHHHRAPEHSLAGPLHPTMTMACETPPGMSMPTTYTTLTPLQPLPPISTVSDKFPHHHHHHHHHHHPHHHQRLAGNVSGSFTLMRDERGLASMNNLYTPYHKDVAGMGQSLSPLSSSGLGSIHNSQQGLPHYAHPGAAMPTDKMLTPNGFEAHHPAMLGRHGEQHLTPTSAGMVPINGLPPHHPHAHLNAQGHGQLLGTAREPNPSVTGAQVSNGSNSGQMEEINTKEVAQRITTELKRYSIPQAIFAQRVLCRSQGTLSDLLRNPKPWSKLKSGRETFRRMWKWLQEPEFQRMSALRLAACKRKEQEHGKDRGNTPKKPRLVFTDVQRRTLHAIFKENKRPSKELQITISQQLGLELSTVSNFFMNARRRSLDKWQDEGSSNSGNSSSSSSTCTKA

Experiment [5] has as its target Heat shock factor protein 1 (Homo sapiens) (UniProt Q00613). In words: ATG_HSE_CIS: Attagene CIS-FACTORIAL HepG2 Assay for human Heat Shock Transcription Factor 1 (HSE) (AID 2282953). As to conditions: HepG2 HSE cis-reporter, Attagene RNA transcription; actives raise or lower the signal. An outline of the steps: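 Cells were transfected with cis-element-driven reporter constructs, dosed for 24 h, then total RNA was reverse-transcribed and reporter cDNA amplified, FAM-labelled and digested with HpaI. Fragments were resolved by capillary electrophoresis; gain or loss was fitted against DMSO.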

The nature of experiment [6]: ATG_MRE_CIS: Attagene CIS-FACTORIAL HepG2 Assay for human Metal Responsive Element (MRE) (AID 2282954). Particulars: HepG2 MRE cis-reporter transcription, Attagene multiplex; actives raise or lower the signal. The method in brief:
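Measured here is mRNA induction from an MRE cis-element reporter in HepG2 after 24 h, quantified by fluorescence of labelled RT-PCR products on capillary electrophoresis; gain- and loss-of-signal fits use DMSO as baseline.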

Experiment [7] is described as follows: ATG_PBREM_CIS: Attagene CIS-FACTORIAL HepG2 Assay for human Phenobarbital-responsive Enhancer Module (PBREM) (AID 2282955). As to conditions: HepG2 PBREM cis-reporter, Attagene multiplexed transcription; actives raise or lower the signal. An outline of the steps:
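Endogenous transcription factor activity was read from reporter transcripts in transiently transfected human HepG2 liver cells after 24 h dosing. RT-PCR products were fluorescently labelled, HpaI-cut and sized by capillary electrophoresis; activity fitted bidirectionally against DMSO baseline.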

Experiment [8] deals with Paired box protein Pax-6 (Homo sapiens) (UniProt P26367). The experiment in a line: ATG_Pax6_CIS: Attagene CIS-FACTORIAL HepG2 Assay for human Paired Box 6 (PAX6) (AID 2282956). Particulars: HepG2 CIS-FACTORIAL PAX6 reporter transcription, RNA readout; actives raise or lower the signal. The method in brief:
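DMSO-referenced bidirectional fits of reporter mRNA fluorescence; HepG2 with transient cis-promoter MRTUs, 24 h post-dose, RT-PCR plus capillary electrophoresis detection.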

A short description of experiment [9]: ATG_PXRE_CIS: Attagene CIS-FACTORIAL HepG2 Assay for human Pregnane X Receptor Element (PXRE) (AID 2282957). Particulars: HepG2 Attagene CIS-FACTORIAL PXRE reporter, mRNA; actives raise or lower the signal. An outline of the steps:
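After a 24 h chemical incubation, total RNA from transfected HepG2 cells was reverse-transcribed and reporter cDNA amplified, FAM-labeled, HpaI-digested and sized by capillary electrophoresis. DMSO served as baseline for bidirectional curve fitting.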

Experiment [10] in a line: ATG_PPRE_CIS: Attagene CIS-FACTORIAL HepG2 Assay for human Peroxisome Proliferator-activated Response Element (PPRE) (AID 2282958). As to conditions: HepG2 PPRE cis-element reporter, Attagene transcription factor profiling; actives raise or lower the signal. An outline of the steps:
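Endogenous PPRE-driven transcription is measured in HepG2 cells carrying transfected multi-reporter constructs. Reporter transcripts are quantified by RT-PCR, HpaI digestion and capillary electrophoresis 24 h after dosing. DMSO baseline, bidirectional fit.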

A short description of experiment [11]: ATG_RORE_CIS: Attagene CIS-FACTORIAL HepG2 Assay for human RAR-related Orphan Receptor Element (RORE) (AID 2282959). As to conditions: HepG2 Attagene cis-factorial RORE reporter, mRNA; actives raise or lower the signal. An outline of the steps:
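RORE reporter transcripts reflecting endogenous factor activity were read after 24 h compound exposure of transfected HepG2 cells, using reverse transcription, PCR, fluorescent labelling and capillary electrophoresis sizing. Gain or loss fitted against DMSO.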

Experiment [12] in a line: ATG_Sox_CIS: Attagene CIS-FACTORIAL HepG2 Assay for human SRY-box transcription factor (SOX) (AID 2282960). As to conditions: HepG2 Attagene cis-factorial SOX reporter, mRNA; actives raise or lower the signal. The method in brief:
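Reporter transcripts, measured by RT-PCR and capillary electrophoresis of labelled fragments, report endogenous SOX transcription factor activity. Transiently transfected human HepG2 cells receive chemical for 24 h; changes in either direction are fitted relative to DMSO.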

Experiment [13] deals with Transcription factor Sp1 (Homo sapiens) (UniProt P08047). In words: ATG_Sp1_CIS: Attagene CIS-FACTORIAL HepG2 Assay for human Specificity Protein 1 (Sp1) (AID 2282961). Particulars: HepG2 Sp1 cis-reporter transcription, actives raise or lower the signal. The method in brief: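 Read-out is reporter transcript level, measured by RT-PCR and fluorescent capillary electrophoresis after 24 h chemical treatment. System: transiently transfected HepG2 cells reporting endogenous transcription factor activity; gain or loss fitted against DMSO baseline.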
Sequence of Transcription factor Sp1 (Homo sapiens) (P08047 whole entry, looked up): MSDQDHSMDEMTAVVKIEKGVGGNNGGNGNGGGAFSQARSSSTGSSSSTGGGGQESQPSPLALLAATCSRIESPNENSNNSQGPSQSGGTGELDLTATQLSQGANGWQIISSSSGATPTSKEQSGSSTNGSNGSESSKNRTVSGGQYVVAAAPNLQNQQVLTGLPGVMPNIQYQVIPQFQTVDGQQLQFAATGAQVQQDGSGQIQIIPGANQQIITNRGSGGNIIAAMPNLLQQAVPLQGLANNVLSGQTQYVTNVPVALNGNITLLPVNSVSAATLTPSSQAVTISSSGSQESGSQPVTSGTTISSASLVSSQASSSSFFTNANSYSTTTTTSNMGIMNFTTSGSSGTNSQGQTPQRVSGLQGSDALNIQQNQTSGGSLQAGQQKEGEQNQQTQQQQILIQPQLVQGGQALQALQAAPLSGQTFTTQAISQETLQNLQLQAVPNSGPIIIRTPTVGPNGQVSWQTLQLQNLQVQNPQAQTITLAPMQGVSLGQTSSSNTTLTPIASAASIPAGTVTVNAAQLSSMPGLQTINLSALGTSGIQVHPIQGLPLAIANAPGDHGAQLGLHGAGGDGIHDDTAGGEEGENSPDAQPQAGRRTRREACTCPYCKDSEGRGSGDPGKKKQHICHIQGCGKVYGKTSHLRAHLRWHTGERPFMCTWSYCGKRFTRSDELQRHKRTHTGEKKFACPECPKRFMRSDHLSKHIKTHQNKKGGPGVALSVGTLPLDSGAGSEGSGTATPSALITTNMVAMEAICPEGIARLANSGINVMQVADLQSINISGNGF

A short description of experiment [14]: ATG_SREBP_CIS: Attagene CIS-FACTORIAL HepG2 Assay for human Sterol Regulatory Element Binding (SREBP) (AID 2282962). As to conditions: HepG2 Attagene cis-factorial SREBP reporter, mRNA; actives raise or lower the signal. The method in brief: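 In this cis-format assay, HepG2 liver cells express reporters controlled by promoter elements responsive to native transcription factors. Exposure lasts 24 h; reporter mRNA fluorescence from capillary electrophoresis gives the signal, fitted bidirectionally against DMSO.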

Experiment [15] concerns the target Signal transducer and activator of transcription 3 (Homo sapiens) (UniProt P40763). In words: ATG_STAT3_CIS: Attagene CIS-FACTORIAL HepG2 Assay for human Signal Transducer and Activator of Transcription 3 (STAT3) (AID 2282963). Particulars: HepG2, Attagene cis-factorial STAT3 reporter transcription; actives raise or lower the signal. The method in brief: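 Fluorescence intensity of 6-FAM-labelled reporter fragments, separated by capillary electrophoresis after RT-PCR, gave the signal. Cells were HepG2 transfected with cis-element reporter units and treated 24 h; fitting was bidirectional relative to DMSO.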

Experiment [16] can be described thus: ATG_TA_CIS: Attagene CIS-FACTORIAL HepG2 Assay for human TA Basal Promoter (AID 2282964). As to conditions: HepG2 Attagene CIS-factorial TA basal promoter reporter; actives raise or lower the signal. The method in brief: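 Steps: transfect HepG2 with MRTUs; dose 24 h; isolate RNA, DNase-treat, reverse-transcribe; PCR and FAM-label reporter cDNA; digest with HpaI 2h at 37 C; run capillary electrophoresis. Activity fitted both directions against DMSO.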

Experiment [17] in a line: ATG_TCF_b_cat_CIS: Attagene CIS-FACTORIAL HepG2 Assay for human T-Cell-Factor with beta-catenin (TCF/b-cat) (AID 2282965). Particulars: HepG2 TCF/beta-catenin cis-reporter transcription, actives raise or lower the signal. The method in brief:
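Cells of the HepG2 line carry transiently transfected reporter units whose promoters respond to endogenous factors. Twenty-four hours post-dosing, reporter mRNA induction is measured by fluorescent RT-PCR and capillary electrophoresis, with DMSO as baseline.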

A short description of experiment [18]: ATG_TAL_CIS: Attagene CIS-FACTORIAL HepG2 Assay for human TAL Basal Promoter (AID 2282966).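 Note: background control endpoint measuring basal TAL promoter reporter mRNA not a specific factor.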 As to conditions: HepG2 Attagene cis-factorial TAL promoter reporter; actives raise or lower the signal. An outline of the steps:
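Basal-promoter background-control endpoint from a multiplexed HepG2 reporter panel. Cells were exposed 24 h, then reporter mRNA was read by RT-PCR/CE fluorescence and fitted in both directions relative to DMSO.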

Experiment [19] in a line: ATG_TGFb_CIS: Attagene CIS-FACTORIAL HepG2 Assay for human Transforming Growth Factor (TGF) (AID 2282967). Particulars: HepG2 Attagene CIS TGFb reporter, mRNA transcription; actives raise or lower the signal. The method in brief: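 Cells were dosed for 24 hours, after which total RNA was reverse-transcribed and reporter sequences amplified, labeled and sized by capillary electrophoresis. Activity was fitted in both directions against DMSO.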

A short description of experiment [20]: ATG_VDRE_CIS: Attagene CIS-FACTORIAL HepG2 Assay for human Vitamin D Receptor Element (VDRE) (AID 2282968). As to conditions: HepG2 VDRE cis-reporter transcription, actives raise or lower the signal. The method in brief: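 Compounds were applied for 24 h to HepG2 cells transfected with promoter-regulated reporter units. Total RNA was reverse-transcribed, and reporter amplicons were fluorescently labelled and sized by capillary electrophoresis.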

Sequence of Hypoxia-inducible factor 1-alpha (Homo sapiens) (Q16665 whole entry, looked up): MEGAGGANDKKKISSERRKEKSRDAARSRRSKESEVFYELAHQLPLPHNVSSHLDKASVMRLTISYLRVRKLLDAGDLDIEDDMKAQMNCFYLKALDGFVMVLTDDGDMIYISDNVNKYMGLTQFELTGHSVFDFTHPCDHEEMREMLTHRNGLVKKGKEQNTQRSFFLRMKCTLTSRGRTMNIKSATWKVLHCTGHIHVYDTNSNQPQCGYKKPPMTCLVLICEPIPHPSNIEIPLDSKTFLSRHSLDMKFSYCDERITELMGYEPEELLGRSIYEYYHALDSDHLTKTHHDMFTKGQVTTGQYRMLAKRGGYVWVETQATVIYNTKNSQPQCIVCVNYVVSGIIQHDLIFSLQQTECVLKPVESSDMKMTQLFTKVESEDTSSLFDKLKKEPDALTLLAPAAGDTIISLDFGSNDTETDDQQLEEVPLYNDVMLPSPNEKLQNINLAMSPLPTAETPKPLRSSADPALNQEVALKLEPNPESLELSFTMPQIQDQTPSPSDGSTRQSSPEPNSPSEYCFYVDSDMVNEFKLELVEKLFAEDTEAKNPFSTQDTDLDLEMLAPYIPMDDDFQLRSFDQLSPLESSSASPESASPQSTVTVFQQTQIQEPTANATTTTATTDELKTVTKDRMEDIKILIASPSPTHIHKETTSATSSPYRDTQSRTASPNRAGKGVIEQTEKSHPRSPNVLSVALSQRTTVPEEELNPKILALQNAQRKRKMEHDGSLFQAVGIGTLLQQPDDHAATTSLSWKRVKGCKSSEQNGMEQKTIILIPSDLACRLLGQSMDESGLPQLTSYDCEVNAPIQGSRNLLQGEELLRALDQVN
Sequence of Signal transducer and activator of transcription 3 (Homo sapiens) (P40763 whole entry, looked up, the tested form may be a part): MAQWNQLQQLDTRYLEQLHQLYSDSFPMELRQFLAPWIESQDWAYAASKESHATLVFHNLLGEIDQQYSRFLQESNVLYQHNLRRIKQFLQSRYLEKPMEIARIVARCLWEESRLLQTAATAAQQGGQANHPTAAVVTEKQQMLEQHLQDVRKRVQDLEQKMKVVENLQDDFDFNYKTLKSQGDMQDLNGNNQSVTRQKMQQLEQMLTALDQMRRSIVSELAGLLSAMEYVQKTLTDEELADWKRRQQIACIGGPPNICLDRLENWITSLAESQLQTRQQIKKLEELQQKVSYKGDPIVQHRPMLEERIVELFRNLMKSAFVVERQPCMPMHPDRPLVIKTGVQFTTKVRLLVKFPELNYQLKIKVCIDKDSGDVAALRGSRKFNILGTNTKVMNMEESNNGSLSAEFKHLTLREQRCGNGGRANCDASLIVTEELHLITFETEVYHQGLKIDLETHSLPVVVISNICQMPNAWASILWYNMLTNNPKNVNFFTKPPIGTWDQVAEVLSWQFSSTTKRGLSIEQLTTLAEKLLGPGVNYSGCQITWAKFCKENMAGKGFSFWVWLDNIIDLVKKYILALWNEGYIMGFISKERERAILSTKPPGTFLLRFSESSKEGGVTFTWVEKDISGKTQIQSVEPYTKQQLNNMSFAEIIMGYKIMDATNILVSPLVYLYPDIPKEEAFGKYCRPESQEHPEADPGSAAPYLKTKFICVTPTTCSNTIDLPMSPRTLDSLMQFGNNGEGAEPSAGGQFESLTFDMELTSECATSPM
Sequence of Heat shock factor protein 1 (Homo sapiens) (Q00613 whole entry, looked up, the tested form may be a part): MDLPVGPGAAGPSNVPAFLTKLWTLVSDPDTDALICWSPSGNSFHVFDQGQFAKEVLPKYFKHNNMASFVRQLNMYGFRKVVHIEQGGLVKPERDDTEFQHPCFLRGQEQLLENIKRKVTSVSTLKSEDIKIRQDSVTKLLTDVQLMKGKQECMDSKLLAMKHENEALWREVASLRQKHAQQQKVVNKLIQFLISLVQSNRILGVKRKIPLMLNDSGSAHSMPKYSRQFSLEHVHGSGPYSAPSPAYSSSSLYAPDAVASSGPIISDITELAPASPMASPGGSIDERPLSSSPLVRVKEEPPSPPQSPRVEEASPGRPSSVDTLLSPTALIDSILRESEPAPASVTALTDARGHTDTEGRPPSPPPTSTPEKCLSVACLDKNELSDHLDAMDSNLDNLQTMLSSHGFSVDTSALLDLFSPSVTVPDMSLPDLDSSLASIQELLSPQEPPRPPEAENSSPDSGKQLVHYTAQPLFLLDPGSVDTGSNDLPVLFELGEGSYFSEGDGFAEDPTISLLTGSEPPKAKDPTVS
Sequence of Paired box protein Pax-6 (Homo sapiens) (P26367 whole entry, looked up): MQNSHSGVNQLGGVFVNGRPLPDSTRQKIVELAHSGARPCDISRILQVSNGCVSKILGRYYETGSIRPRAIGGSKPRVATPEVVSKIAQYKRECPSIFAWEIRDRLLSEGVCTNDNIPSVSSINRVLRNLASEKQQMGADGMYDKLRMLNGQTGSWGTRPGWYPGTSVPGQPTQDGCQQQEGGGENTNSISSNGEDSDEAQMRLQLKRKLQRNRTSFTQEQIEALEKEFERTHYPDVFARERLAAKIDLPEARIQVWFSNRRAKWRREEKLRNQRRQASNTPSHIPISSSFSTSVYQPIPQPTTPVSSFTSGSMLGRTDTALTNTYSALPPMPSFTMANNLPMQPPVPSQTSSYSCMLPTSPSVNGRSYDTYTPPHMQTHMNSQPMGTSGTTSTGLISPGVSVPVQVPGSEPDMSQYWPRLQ

As for `O=C(F)C(F)(F)C(F)(F)C(F)(F)C(F)F`, the result in experiment [1], in [2], in experiment [3], in experiment [4], in [5] and in experiment [6] was inactive. The outcome in experiment [7], in [8], in [9], in [10], in experiment [11] and in [12] was inactive. Also, the result in [13], in experiment [14], in [15], in experiment [16], in [17] and in experiment [18] was inactive. Moreover, the call in experiment [19] and in experiment [20] was inactive.
One may read the AC50 as the concentration at which the activity in the assay is half-maximal. As for `CCCCCCCCCCCCCCCCCC[N+](C)(C)Cc1ccccc1`, the outcome in experiment [1], in [2], in [3], in experiment [5], in experiment [7] and in experiment [8] was inactive. Moreover, the compound was classed as inactive in experiment [9], in experiment [11], in experiment [13], in experiment [16], in experiment [17] and in experiment [18]. Moreover, the call in [19] was inactive. Moreover, the AC50 in experiment [4] was 10.1 µM (active); in experiment [6], 7.27 µM (active); in experiment [10], 79.8 µM (active); in experiment [12], 12.4 µM (active); in experiment [14], 13.2 µM (active); in experiment [15], 88.9 µM (active). In [20], the AC50 was 50 µM (active).
In the case of `NC(=NCCCCCCN=C(N)/N=C(\N)Nc1ccc(Cl)cc1)/N=C(\N)Nc1ccc(Cl)cc1`, the half-maximal activity concentration (AC50) in experiment [1] is 23.4 µM (active) and 23.8 µM (active); in [4] it was 25.7 µM (active); in experiment [6], 2.62 µM (active) and 2.68 µM (active) and 1.87 µM (active); in [7], 4.31 µM (active); in [12] it was 22.1 µM (active) and 25.5 µM (active); in experiment [13], 159 µM (active) and 23.3 µM (active). Further, the AC50 in [14] was 23.3 µM (active); in experiment [17], 23 µM (active) and 25.4 µM (active); in experiment [18], 119 µM (active); in experiment [19], 0.0763 µM (active). Also, the compound was classed as inactive in [1], in experiment [2], in experiment [3], in experiment [4], in experiment [5] and in [7]. Also, the compound was called inactive in [9], in experiment [12], in [13], in [14], in [15] and in experiment [16]. Further, the result in [17], in experiment [18] and in [19] was inactive.
